Sampled rows, rich in hits. Any-hit rate of the full collection: about 4%.
TRHR enhancer = qHTS for Small Molecule Agonists and Allosteric Enhancers of Human TRH Receptor: Primary Screen for Enhancers. Thyrotropin-releasing hormone receptor (Homo sapiens), P34981. TRHR cells, fluo-8 calcium fluorescence, EC20 TRH enhancement. enhancement, % at 2 µM. 0.66% of 360,000 active. AID 493056, 2011; in the data active means enhancement above about 30%
Target sequence (P34981 whole entry, looked up): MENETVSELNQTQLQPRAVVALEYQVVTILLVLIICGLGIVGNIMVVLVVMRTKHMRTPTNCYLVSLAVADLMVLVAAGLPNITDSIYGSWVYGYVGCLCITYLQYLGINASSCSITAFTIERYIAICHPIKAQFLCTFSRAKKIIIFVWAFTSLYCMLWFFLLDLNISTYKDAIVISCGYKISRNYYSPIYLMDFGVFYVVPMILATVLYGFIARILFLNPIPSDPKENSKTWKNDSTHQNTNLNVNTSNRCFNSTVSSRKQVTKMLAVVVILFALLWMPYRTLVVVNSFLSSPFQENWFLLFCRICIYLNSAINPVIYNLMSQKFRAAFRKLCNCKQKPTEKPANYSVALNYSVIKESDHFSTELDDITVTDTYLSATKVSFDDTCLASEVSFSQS
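Enhancer read-out: after compound pinning and an initial kinetic agonist-mode read, an EC20 of TRH (10 nM final) was injected and fluo-8 calcium signal (Ex 480/Em 530) followed at 1 s/cycle for 100 cycles in TRHR-expressing cells.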
GRP78 ERSR act = qHTS for Inducers of the Endoplasmic Reticulum Stress Response (ERSR) in Human Glioma: qHTS | U87-MG GRP78 promoter luciferase reporter, 16 h | Potency, µM, hits mostly activators | 0.02% of 420,000 active | AID 602332, 2012; active means well fitted activation curve with a large enough effect; inconclusive means small, poorly fitted or top-dose-only effect; inactive means no such curve, though single readings can be large or run the other way; further: series mostly up to about 76 µM; nearly all actives have a fitted effect of over 35% in size
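ERSR induction read as luciferase luminescence (Bright-Glo, 10 min at room temperature) in stably transfected human U87-MG glioma cells exposed to compounds for 16 h, using GRP78 as sensor.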
D1 antagonist = Antagonist of Human D 1 Dopamine Receptor: qHTS; activity change, negative = inhibition, % at 10 µM; 3.2% of 360,000 active; HEK293 TREx D1 cells, calcium flux, dopamine EC80; stronger effect = lower value; in the data active means activity change below about -30%
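Antagonism measured as reduced calcium response to an EC80 dopamine addition following 180 s compound pre-read; cells were inducible HEK293 Trex D1 plated overnight at 30 C, read kinetically at 1 cycle/sec.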
TRHR agonist = qHTS for Small Molecule Agonists and Allosteric Enhancers of Human TRH Receptor: Primary Screen for Agonists | TRHR cells, calcium flux fluo-8, FDSS agonist mode | activation, % at 2 µM | 0.18% of 360,000 active | Thyrotropin-releasing hormone receptor (Homo sapiens), P34981 | AID 493084, 2011
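TRHR-expressing cells, plated overnight in medium with 10% serum, were loaded with fluo-8 calcium dye at room temperature. After a 10 s baseline, library compound was pin-added and calcium release was recorded kinetically (ex 480/em 530) as agonist response.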
D1 potentiator = Potentiators of Human D1 Dopamine Receptor: qHTS; D(1A) dopamine receptor (Homo sapiens), P21728; HEK293 TREx D1 cells, calcium flux, dopamine EC20 potentiation; potentiation, % at 10 µM; 0.036% of 360,000 active; AID 504651, 2011; in the data active means potentiation above about 30%
D1 ag = Allosteric Agonists of the Human D1 Dopamine Receptor: qHTS. D(1A) dopamine receptor (Homo sapiens), P21728. 1% of 360,000 active. activation, % at 2 µM. HEK293 T-REx D1 cells, calcium flux, agonist mode
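Tetracycline-induced HEK293 TREx D1 cells, force-coupled to calcium signalling, were dye-loaded with a no-wash calcium kit. Compound was pin-added after a 10 s baseline. Fluorescence was read kinetically at 1 cycle/s for 180 s, with calcium rises flagged as agonism.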
Of the large screens only hits and unclear results are named; the others gave an inactive call; ! = repeats disagree. Unless noted, no stated cut-off is given here; in the data, active means activation above about 30%; inactive means the rest.

COc1cc(/C=C/C(=O)N2CCCc3ccccc32)cc(OC)c1OC	D1 antagonist -33
Cc1cc(C(=O)Cn2nnc3ccccc3c2=O)c(C)n1-c1ccccc1F	D1 antagonist -53.3
O=C(NC(NC(=S)Nc1ccc(Cl)c(Cl)c1)C(Cl)(Cl)Cl)c1ccco1 (configuration not stated)	none (no result: TRHR enhancer, D1 antagonist, TRHR agonist, D1 potentiator, D1 ag)
Cc1ccc(-c2nnn(CC(=O)N(CC(=O)NCC3CCCO3)c3ccc(F)c(Cl)c3)n2)o1 (configuration not stated)	none
CC1C(=O)C(C)(C)C(=O)OC1c1ccc([N+](=O)[O-])cc1 (configuration not stated)	none
COc1ccc(-c2csc(NC(=O)c3ccccc3F)n2)cc1	none
COc1ccc(OCCSc2nnc(CCNC(=O)c3ccc(Cl)c(Cl)c3)n2C)cc1	D1 antagonist -36
NS(=O)(=O)c1ccc(NCc2c(F)cccc2Cl)cc1	D1 antagonist -34.8
Cc1ccc(Cl)cc1N1CCN(CCCNC(=O)Cn2ncc3c([nH]c4ccccc43)c2=O)CC1	TRHR enhancer 54
CCCCn1nc(C(=O)N(CCOC)c2c(N)n(CCCC)c(=O)[nH]c2=O)c2ccccc2c1=O	D1 antagonist -30 (no result: D1 potentiator)
COc1cc(OC)c(C(=O)NC23CC4CC(CC(C4)C2)C3)cc1OC	none
COc1cc(-c2cc(-c3nnco3)c3ccccc3n2)cc(OC)c1OC	D1 antagonist -96
N[C@H](Cn1ccc(=O)c(O)c1)C(=O)O	none (no result: TRHR enhancer, D1 antagonist, TRHR agonist, D1 potentiator, D1 ag)
CCC(=O)NCCNc1ccc([N+](=O)[O-])cn1	none (no result: GRP78 ERSR act)
Cc1cccc(N2CCN(C(=O)Cn3ncc4c5ccccc5n(C)c4c3=O)CC2)c1C	none
CC(C)(O)CNC(=O)Nc1ccc(Cl)c(Cl)c1	none
COc1ccc(NS(=O)(=O)c2ccc3c(c2)CC(C)N3C(=O)C2CCC2)cc1OC (configuration not stated)	none
Cc1cc(-c2ccccc2)c2c3c(c(-c4ccccc4)n2n1)c(=O)n(C)c(=O)n3C	D1 antagonist -68
CC[C@H](C)[C@@H](C(=O)NCCCCCCCCCCC(=O)N1CCN(C(=O)OC(C)(C)C)CC1)n1cc(CCCCCNC(=O)OC(C)(C)C)nn1	D1 antagonist -31.0
N#C/C(=C\c1cccnc1)c1nc2c(s1)CCCC2	none
Cc1cc(C)c(C#N)c(N2CCN(c3ccccc3)CC2)n1	none
COc1cccc2c1Oc1ncccc1N(c1ccc(C(=O)NCc3ccccc3C)s1)C2	none
Cc1cc([N+](=O)[O-])ccc1NC(=O)CSc1nccc(=O)[nH]1	none
CCn1c(SCc2ccc(F)cc2)nc2c(c1=O)SCC2	none
O=C(Nc1cc(C(F)(F)F)ccc1Cl)C(Sc1nnc(-c2cccs2)o1)c1ccccc1 (configuration not stated)	D1 antagonist -45
Cc1cccc2sc(N3CCN(C(=O)CS(=O)(=O)c4ccc(F)cc4)CC3)nc12	none (no result: D1 antagonist)
Cc1cccc(NS(=O)(=O)c2cc(C(=O)NCCC3=CCCCC3)ccc2Cl)c1	TRHR enhancer 35
O=C(Nn1cnc2ccccc2c1=O)C1CCCCC1	D1 antagonist -30.4
O=C(CN1C(=O)c2ccccc2S1(=O)=O)NC1CC2CCC1C2 (configuration not stated)	D1 antagonist -73 (no result: D1 potentiator)
O=c1cc(-c2ccccc2)cc(-c2ccccc2)n1CCO	none
CC(=O)c1ccc(Nc2nc(-c3cccnc3)cs2)cc1	none
O=C1CC(N2CCN(c3ccccn3)CC2)C(=O)N1CC(c1ccccc1)c1ccccc1 (configuration not stated)	none
COc1cc(C(=O)OC2CSCC2NC(=O)c2ccccc2)cc(OC)c1OC (configuration not stated)	none
CC(=O)N1C(=O)NC(c2ccccc2)=C([N+](=O)[O-])C1c1ccccc1 (configuration not stated)	none
CC(=O)c1ccc(NC(=O)Nc2ccc(NS(=O)(=O)c3ccc(C)cc3)cc2)cc1	none
NC(=O)c1ccc[n+](CC(=O)c2ccc(Cl)c(Cl)c2)c1	D1 antagonist -83.3
Cn1cccc1Cc1nnc(SCC(=O)Nc2nccs2)n1CCc1ccccc1	none
N#Cc1cnn(-c2ccc([N+](=O)[O-])cc2[N+](=O)[O-])c1N	none (no result: TRHR enhancer, D1 antagonist, TRHR agonist, D1 potentiator, D1 ag)
Cc1cccc(NS(=O)(=O)c2cc3c4c(c2)CC(=O)N4CCC3)c1C	none
CSc1nnc(-c2ccccc2N=Cc2c(C)[nH]n(-c3ccccc3)c2=O)c(=O)[nH]1	D1 antagonist -33
CN1CCc2cc(Cl)c(O)cc2[C@@H](c2ccccc2)C1	D1 antagonist -89
O=C(Nc1ncc([N+](=O)[O-])s1)c1cccc([N+](=O)[O-])c1	D1 ag 32
COc1cc(CN(C(=O)c2ccc(C)cc2)C2CCS(=O)(=O)C2)cc(OC)c1OC (configuration not stated)	D1 antagonist -30.5
C1=C(CCNc2ncnc3c2[nH]c2ccccc23)CCCC1	D1 antagonist -34.4
N#CC1=C(N)NC(SCc2ccc(F)cc2)=C(C#N)C12CCCCC2	D1 antagonist -31
CCN(CC)S(=O)(=O)c1ccc(N2CCN(CCO)CC2)nc1	D1 antagonist -71
Cc1cc(NC(=O)/C=C/c2cccc(Cl)c2)n(-c2nc3ccccc3[nH]2)n1	none
CN(C)CCCN(C(=O)c1ccco1)c1nc(-c2ccc(Cl)cc2)cs1	D1 antagonist -42, D1 ag 33
COc1cc(CC(=O)NCc2ccco2)cc(OC)c1OC	none
C#CCOCCOCCOCCNc1nc(N2CCN(C(=O)CCCCCCCCCCNC(=O)[C@H]([C@@H](C)CC)n3cc(CCCCCN)nn3)CC2)nc(N2CCN(C(=O)CCCCCCCCCCNC(=O)[C@H](CCCCN)n3cc(CCCC(=O)O)nn3)CC2)n1	D1 ag 34.6
CCOc1ccc(NC(=O)Cn2c(=O)n(CCCC(=O)NCCc3ccc(Cl)cc3)c(=O)c3ccccc32)cc1	none
Cc1nnc(N2CCCC(C(=O)NCc3ccccc3F)C2)c2nn(-c3ccccc3)c(C)c12 (configuration not stated)	none

Source: PubChem BioAssay (National Center for Advancing Translational Sciences (NCATS))
